In PubChem BioAssay (NCATS):
Inconclusive results are not listed. Active and inactive are the calls of the source. Unless noted, calls follow the shape of the dose curve; as a rule, active = well fitted curve in the direction sought with a large enough effect; inconclusive = small, poorly fitted or top-dose-only effect, or another doubt; inactive = no such curve, though single readings can be large; an effect the other way counts as inactive or inconclusive.

What was measured:
[1] = target: Arylsulfatase A (Homo sapiens) (UniProt P15289); experiment: qHTS screen for enhancers of Arylsulfatase A (ASA1): LOPAC Validation Assay (AID 720538)
Procedure, shortened: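 Cell-based enhancement test: residual ASA activity in SV40-transformed I179S patient fibroblasts is measured by pNCS turnover (0.5mM final, 14h, room temperature) following 48h compound incubation; higher fluorescence indicates activation.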

[2] = qHTS for compounds that reverse cellular toxicity of Amyloid beta (A-beta) peptide in yeast: LOPAC Validation Assay (AID 720559);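 also: plate controls were DMSO for no effect and equimolar ferric chloride plus clioquinol rescue for full effect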
Procedure, shortened: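 Here, A-beta-toxic yeast grow with test compounds at 30 C for 48 hr before optical density at 600 nm is recorded; data are normalized against DMSO and the FeCl3-clioquinol control.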

[3] = qHTS for Activators of Parkin Expression: LOPAC Validation Assay (NLuc Reporter) (AID 720572;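 also: 0% = DMSO and 100% = positive control compound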)
Procedure, shortened: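 Cells harboring the Parkin-promoter coincidence reporter were treated for 24 h at seven concentrations. NLuc output was measured sequentially after the FLuc channel and scaled between DMSO and positive control values.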

[4] = qHTS assay for small molecule activators of the p53 signaling pathway (AID 651743; active = well fitted activation curve with a large enough effect in the signal ratio, not every such curve was filed as active; the % refers to the signal ratio; also: series mostly up to about 92 µM; % of control where 0% means no effect); details: HCT-116 p53RE-bla, beta-lactamase FRET ratio, 16 h; stronger effect = higher value
Procedure, shortened: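 Agonist-mode quantitative HTS in HCT-116 cells carrying a p53-response-element beta-lactamase reporter; 16 h compound treatment at 37 C, then FRET substrate loading for 2 h at room temperature and fluorescence read.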

[5] = qHTS assay for small molecule activators of the nuclear factor-kappa B (NF-kB) signaling pathway (AID 651749; active = well fitted activation curve with a large enough effect in the signal ratio; the % refers to the signal ratio; also: series mostly up to about 77 µM; % of control where 0% means no effect); details: NF-kB-bla ME-180 cells, beta-lactamase FRET ratio, 16 h; stronger effect = higher value
Procedure, shortened: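 Human ME-180 cervical cells with an NF-kB-bla construct; compounds added via 23 nL pin transfer, DMSO as vehicle; incubation 16 hr. Reporter activity measured by FRET disruption.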

[6] = target: Tumor necrosis factor (Homo sapiens) (UniProt P01375); experiment: qHTS assay to identify small molecules that stimulate Tumor Necrosis Factor-alpha (TNF-alpha) secretion (AID 651757; active = well fitted curve in the direction sought with a large enough effect in the signal ratio; the % refers to the signal ratio; also: 0% is about no effect)
Procedure, shortened: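 Secreted TNF-alpha quantified by TR-FRET sandwich of two labeled anti-TNF-alpha antibodies, incubated 3 hr at room temperature. Preceded by 17 hr, 37 C compound treatment of THP-1 cells at 3000 cells/well.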

[7] = qHTS assay to identify small molecules that stimulate interleukin-8 (IL-8) secretion (AID 651758; active = well fitted activation curve with a large enough effect in the signal ratio; the % refers to the signal ratio; also: 0% is about no effect)
Procedure, shortened: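 Quantitative HTS in THP-1 monocytic cells at 2000 cells per well, with 16 hrs compound incubation at 37 C. IL-8 in the medium was then quantified by HTRF immunoassay, read after 1-3 hrs at room temperature.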

[8] = qHTS assay for environmental chemicals that activate the Aryl hydrocarbon Receptor (AhR) signaling pathway (AID 651777); details: 1A2-DRE human hepatoma cells, luciferase, 24 h; stronger effect = higher value; also: % of control where 0% means no effect; nearly all actives have a fitted effect of over 15% in size
Procedure, shortened: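 1A2-DRE human hepatoma reporter line; 1,200 cells/well; cmpd or DMSO 24 h, 37 C/5% CO2; One-Glo 30 min RT; luciferase lum.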

[9] = target: Peroxisome proliferator-activated receptor alpha (Homo sapiens) (UniProt Q07869); experiment: qHTS assay for small molecule agonists of the peroxisome proliferator-activated receptor alpha (PPARalpha) signaling pathway (AID 651778); details: PathHunter PPARalpha complementation, chemiluminescence, 6 h; max response: stronger effect = higher value; also: potency is read from the fitted curve at half-maximal effect; as to max response: % of control where 0% means no effect
Procedure, shortened: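 Cells plated at 2,000/well and held overnight at 37 C, 5% CO2, then compound added by pin tool for 6 hr; after PathHunter detection reagent and 60 min at room temperature, chemiluminescence from enzyme complementation was read.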

[10] = target: Nuclear receptor ROR-gamma (Homo sapiens) (UniProt P51449); experiment: qHTS assay for small molecule antagonists of the retinoid-related orphan receptor gamma (ROR-gamma) signaling pathway (AID 651802);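 also: CHO cells with doxycycline-induced ROR-gamma expression; luciferase reporter luminescence driven by ROR response element; series mostly up to about 92 µM; % is scaled to controls: 0 for no effect and ±100 for the full control effect; nearly all actives have a fitted effect of over 60% in size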
Procedure, shortened: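 Luminescence (One-Glo, 30 min RT) measured 16 h after compound addition and doxycycline induction at 37C. Reporter: RORE-luciferase under TET-inducible ROR-gamma in CHO cells.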

[11] = qHTS for Activators of Parkin Expression: LOPAC Validation Assay (FLuc Reporter) (AID 720573;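 also: 0% = DMSO and 100% = positive control compounds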)
Procedure, shortened: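 Readout is FLuc luminescence from neuronal reporter cells (Parkin promoter, FLuc plus NLuc) after 24 h compound exposure in dose response. Values normalized to neutral DMSO and positive-control compounds.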

[12] = qHTS assay for small molecule agonists of the antioxidant response element (ARE) signaling pathway measured by Nrf2-dependant transcriptional activity (AID 720636; active = well fitted curve in the direction sought with a large enough effect in the repeat runs; an effect the other way counts as inactive or inconclusive;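 also: HepG2 cells with an ARE-driven luciferase reporter; % of control where 0% means no effect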)
Procedure, shortened: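 Cells: ARE-luc HepG2 with Nrf2-responsive luciferase. Medium contained 1% dialyzed FBS. Compound exposure lasted 16 hr at 37 C and 5% CO2, followed by ONE-Glo luciferase detection.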

[13] = qHTS assay for small molecule antagonists of the retinoid-related orphan receptor gamma (ROR-gamma) signaling pathway - cell viability counter screen (AID 720652; active = well fitted curve in the direction sought with a large enough effect in the repeat runs; an effect the other way counts as inactive or inconclusive;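 also: CHO reporter cells with doxycycline-induced ROR-gamma expression; series mostly up to about 92 µM; compound exposure lasted 16 hr before ATP read; % is scaled to controls: 0 for no effect and ±100 for the full control effect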)
Procedure, shortened: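 Cytotoxicity counter screen: intracellular ATP (CellTiter-Glo luminescence) measured in the doxycycline-induced CHO RORE-luciferase reporter line after 16 hr compound exposure at 37 C, 5% CO2.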

[14] = qHTS assay for small molecule agonists of the antioxidant response element (ARE) signaling pathway measured by Nrf2-dependant transcriptional activity - cell viability counter screen (AID 720653; active = well fitted curve in the direction sought with a large enough effect in the repeat runs; an effect the other way counts as inactive or inconclusive; also: % is scaled to controls: 0 for no effect and ±100 for the full control effect); details: ARE-bla HepG2 viability, CellTiter-Glo ATP luminescence, 16 h; stronger effect = lower value
Procedure, shortened: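 ARE-bla HepG2 cells (2,000/well) rested 5 hrs at 37C/5% CO2, then exposed to compounds in DMSO for 16 hrs. Viability was read in the same wells as intracellular ATP by luminescence, 30 min at room temperature after reagent addition.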

[15] = qHTS assay for small molecule agonists of the antioxidant response element (ARE) signaling pathway (AID 651741; active = well fitted activation curve with a large enough effect in the signal ratio; the % refers to the signal ratio; also: % of control where 0% means no effect)
Procedure, shortened: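 Reporter: beta-lactamase under ARE, stably in HepG2. Exposure: 16 h, 37 C, compounds delivered in DMSO by pin tool after 5 h cell preincubation. Readout: FRET substrate fluorescence after 2 h at RT.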

[16] = qHTS assay for small molecule disruptors of the mitochondrial membrane potential - 1 hr assay (AID 651754; calls by dose curve; also: % is scaled to controls: 0 for no effect and ±100 for the full control effect; nearly all actives have a fitted effect of over 35% in size)
Procedure, shortened: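 Mitochondrial potential in living HepG2 cells after 1 hr compound treatment at 37C was read with Mito-MPS dye added for a further 30 min. Red aggregate and green monomer fluorescence were measured; loss of potential leaves dye as cytoplasmic monomers.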

[17] = qHTS assay for small molecule disruptors of the mitochondrial membrane potential - 5 hr assay (AID 651755; calls by dose curve; also: % is scaled to controls: 0 for no effect and ±100 for the full control effect; nearly all actives have a fitted effect of over 40% in size)
Procedure, shortened: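 Seed HepG2 overnight, add compound, incubate 5 hr at 37C and 5% CO2, stain 30 min with Mito-MPS, then measure monomer (490/535 nm) and aggregate (540/590 nm) fluorescence.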

[18] = target: Tyrosine-protein kinase Yes (Homo sapiens) (UniProt P07947); experiment: qHTS for small molecule inhibitors of Yes1 kinase: Primary Screen (AID 686947); details: Yes1 kinase biochemical qHTS inhibition; also: potency is read from the fitted curve at half-maximal effect; nearly all actives have a fitted effect of over 60% in size
Procedure, shortened: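 ADP-Glo luminescence reports ADP formed by 4 nM Yes1 phosphorylating poly(E4Y) (0.3 mg/mL) with 0.1 mM ATP for 60 min at room temperature, following 20 min compound preincubation; normalised between DMSO wells with and without enzyme.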

[19] = qHTS for small molecule inhibitors of Yes1 kinase: Counter Assay (AID 686950);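 also: no kinase present so only ADP-Glo detection of a fixed ADP amount is tested; luminescence from ADP-Glo reporting ADP in a fixed ATP and ADP mixture; series mostly up to about 77 µM; 0% = DMSO wells with ATP plus ADP and -100% = ATP-only wells without ADP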
Procedure, shortened: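 Measuring interference with ADP-Glo, the assay ran 60 min at room temperature on an ATP/ADP mix lacking enzyme. Values were normalized to ATP-plus-ADP (maximum) and ATP-only (minimum) DMSO controls.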

Chain of Arylsulfatase A (Homo sapiens) (P15289 whole entry, looked up): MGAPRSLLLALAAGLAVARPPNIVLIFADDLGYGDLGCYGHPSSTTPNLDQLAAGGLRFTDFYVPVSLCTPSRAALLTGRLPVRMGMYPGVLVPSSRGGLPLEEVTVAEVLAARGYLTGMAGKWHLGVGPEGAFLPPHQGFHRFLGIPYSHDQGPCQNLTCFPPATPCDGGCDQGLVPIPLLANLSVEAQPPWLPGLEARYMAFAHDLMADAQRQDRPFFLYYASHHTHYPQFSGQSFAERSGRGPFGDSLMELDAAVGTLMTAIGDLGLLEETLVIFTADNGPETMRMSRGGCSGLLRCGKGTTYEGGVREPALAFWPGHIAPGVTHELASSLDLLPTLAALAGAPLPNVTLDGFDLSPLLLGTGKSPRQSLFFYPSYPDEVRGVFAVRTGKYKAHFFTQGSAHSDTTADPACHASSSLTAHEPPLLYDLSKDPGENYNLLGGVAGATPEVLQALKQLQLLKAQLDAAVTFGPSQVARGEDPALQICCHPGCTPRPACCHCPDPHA
Chain of Peroxisome proliferator-activated receptor alpha (Homo sapiens) (Q07869 whole entry, looked up): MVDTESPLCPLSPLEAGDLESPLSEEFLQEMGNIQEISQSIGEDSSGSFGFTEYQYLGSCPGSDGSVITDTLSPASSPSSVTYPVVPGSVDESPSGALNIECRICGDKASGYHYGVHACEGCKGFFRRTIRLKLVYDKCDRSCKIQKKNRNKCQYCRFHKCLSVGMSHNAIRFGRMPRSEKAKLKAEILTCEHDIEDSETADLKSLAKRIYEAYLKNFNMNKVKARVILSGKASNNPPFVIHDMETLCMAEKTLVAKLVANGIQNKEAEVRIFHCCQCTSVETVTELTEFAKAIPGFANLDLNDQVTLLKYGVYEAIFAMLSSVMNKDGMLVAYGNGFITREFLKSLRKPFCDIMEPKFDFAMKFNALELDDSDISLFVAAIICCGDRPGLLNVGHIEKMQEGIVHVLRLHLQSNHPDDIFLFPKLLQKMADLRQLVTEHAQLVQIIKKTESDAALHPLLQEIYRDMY
Chain of Tumor necrosis factor (Homo sapiens) (P01375 whole entry, looked up): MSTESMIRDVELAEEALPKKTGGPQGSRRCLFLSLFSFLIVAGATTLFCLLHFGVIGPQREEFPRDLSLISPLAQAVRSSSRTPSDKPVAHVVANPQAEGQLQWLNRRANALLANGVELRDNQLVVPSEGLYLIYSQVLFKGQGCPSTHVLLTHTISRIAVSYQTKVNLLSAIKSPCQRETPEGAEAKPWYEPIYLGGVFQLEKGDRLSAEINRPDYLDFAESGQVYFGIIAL
Chain of Nuclear receptor ROR-gamma (Homo sapiens) (P51449 whole entry, looked up): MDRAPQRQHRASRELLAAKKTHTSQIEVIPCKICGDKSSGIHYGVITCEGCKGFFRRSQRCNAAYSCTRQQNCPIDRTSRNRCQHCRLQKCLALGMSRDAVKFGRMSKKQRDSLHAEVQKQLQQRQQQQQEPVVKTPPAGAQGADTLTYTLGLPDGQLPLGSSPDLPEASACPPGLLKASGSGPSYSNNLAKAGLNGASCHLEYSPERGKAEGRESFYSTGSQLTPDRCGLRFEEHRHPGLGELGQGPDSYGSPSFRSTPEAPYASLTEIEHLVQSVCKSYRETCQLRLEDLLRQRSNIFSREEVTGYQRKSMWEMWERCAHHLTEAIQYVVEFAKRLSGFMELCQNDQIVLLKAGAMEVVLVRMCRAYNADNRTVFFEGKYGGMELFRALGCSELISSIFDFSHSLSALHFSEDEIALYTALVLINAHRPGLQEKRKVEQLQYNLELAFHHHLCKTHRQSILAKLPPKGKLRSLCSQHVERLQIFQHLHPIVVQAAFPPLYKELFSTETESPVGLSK
Chain of Tyrosine-protein kinase Yes (Homo sapiens) (P07947 whole entry, looked up): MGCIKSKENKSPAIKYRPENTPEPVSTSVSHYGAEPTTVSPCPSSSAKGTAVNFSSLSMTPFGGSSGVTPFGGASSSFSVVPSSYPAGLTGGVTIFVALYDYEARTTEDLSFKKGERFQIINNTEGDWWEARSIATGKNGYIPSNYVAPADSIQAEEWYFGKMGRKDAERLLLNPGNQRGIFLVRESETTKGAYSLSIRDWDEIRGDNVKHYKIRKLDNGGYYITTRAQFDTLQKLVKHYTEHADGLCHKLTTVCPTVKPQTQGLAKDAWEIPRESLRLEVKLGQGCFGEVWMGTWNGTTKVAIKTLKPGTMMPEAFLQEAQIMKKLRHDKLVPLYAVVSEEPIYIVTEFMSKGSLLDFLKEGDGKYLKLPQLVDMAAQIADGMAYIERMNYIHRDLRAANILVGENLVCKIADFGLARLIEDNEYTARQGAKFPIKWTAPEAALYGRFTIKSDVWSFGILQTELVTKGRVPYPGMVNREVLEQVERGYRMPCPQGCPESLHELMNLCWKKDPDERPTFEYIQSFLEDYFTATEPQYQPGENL

COc1ccc2c(c1)c(CC(=O)O)c(C)n2C(=O)c1ccccc1
inactive: Potency [1] | outcome [2]

CC(/C=C/c1cccc(Oc2ccc(F)cc2)c1)N(O)C(N)=O (centres undefined)
inactive: Potency [1] | outcome [2] | Potency [3]

COc1cc(N)c(Cl)cc1C(=O)OCCN1CCCCC1
inactive: Potency [1] | outcome [2] | Potency [3]

CC(=O)C(C)=O
inactive: activation [4] -1.05% | activation [5] -1.05% | outcome [6] | outcome [7] | activation [8] -0.684% | max response [9] -2.24% | outcome [10] | outcome [2] | Potency [3] | Potency [11] | outcome [12] | outcome [13] | max response [14] -2.25%

CC[C@@H]1Cc2cc(O)ccc2C2=C1c1ccc(O)cc1C[C@H]2CC
inactive: max response [9] -2.38% | Potency [1] | outcome [2] | Potency [3] | Potency [11] | outcome [12] | max response [14] -25.6%

NCC(O)c1ccc(O)c(O)c1 (centres undefined)
inactive: Potency [1]

COC(=O)[C@H](NC(=O)c1cc(-c2ccccc2)nc2ccccc12)c1ccccc1
inactive: Potency [1]

NC(=O)c1ccccc1
inactive: Potency [15] | activation [5] 1.72% | outcome [16] | outcome [17] | outcome [6] | activation [8] 0.0429% | max response [9] 0.54% | outcome [10] | Potency [1] | outcome [2] | Potency [3] | Potency [11] | outcome [12] | outcome [13] | max response [14] -5%

CCOC(=O)C12CC1/C(=N/O)c1ccccc1O2 (centres undefined)
inactive: Potency [1] | outcome [2]

O=c1cc(-c2ccccc2F)[nH]c2cc3c(cc12)OCO3
inactive: Potency [1] | outcome [2] | Potency [3]

CCCCCCCCCCCCCCSCC(=O)O
inactive: activation [4] 1.79% | activation [5] 3.35% | activation [8] 0.376% | outcome [2] | Potency [3] | Potency [11] | max response [14] 2.74%
active: Potency [9] 10 µM

COc1ccccc1N1CCN(CCCNc2c(C)c(=O)n(C)c(=O)n2C)CC1
inactive: Potency [1] | outcome [2] | Potency [3]

CCc1ccc2c(-c3cccc(Cl)c3)nc(=O)n(CC)c2n1
inactive: Potency [1] | outcome [2] | Potency [3]

CN(C)S(=O)(=O)c1ccc2c(c1)/C(=C/c1cc3c([nH]1)CCCC3)C(=O)N2
active: Potency [18] 0.0972 µM
inactive: outcome [19] | Potency [1] | outcome [2] | Potency [3]
